Source: PubChem BioAssay
Most compounds without a hit are left out; they make up all but 12% or so of the library.
KCC2 mod: KCC2 cotransporter modulators, thallium flux, primary screen, cell-based, HEK293 KCC2, FluoZin-2 fluorescence, MLSMR; Solute carrier family 12 member 5 (Homo sapiens), Q9H2X9; KCC2 cells, thallium flux FluoZin-2 fluorescence; B-score of Tl+ flux slope (higher = more flux/activation; lower = inhibition) at 10 µM; 2.2% of 190,000 active; AID 1456, 2008;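 active = thallium flux slope and its plate-corrected score both differing from the plate sample mean at a set confidence after two filtering rounds, in either direction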;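 note: slope of fluorescence scaled to starting intensity during 10 to 20 s after thallium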
L major viab: Leishmania major promastigote growth inhibition, primary screen; Leishmania major promastigotes, resazurin fluorescence viability; inhibition, % at 10 µM; AID 1063, 2008; 9% of 200,000 active; in the data active = inhibition above about 50%;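 note: promastigotes grown with compound for 44 hours at 28 °C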
Insulin prom inh: inhibitors of insulin promoter-driven GFP, primary screen, imaging, TRM-6 cells (human fetal islet line), eGFP reporter, cell count; 0.9% of 130,000 active; AID 1273, 2008; inhibition, % at 2 µM; reporter expression induced with tamoxifen;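 active = inhibition above the mean plus 3 SD, with well images judged a real hit on visual review, cut at about 60% in these data, passing the limit was not always enough; inconclusive = inhibition over the cutoff but images rejected on review; inactive = inhibition not above the cutoff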
ROMK primary: ROMK potassium channel modulators, primary screen, cell-based, thallium flux, MLSMR library | ATP-sensitive inward rectifier potassium channel 1 (Homo sapiens), P48048 | Tet-inducible ROMK, thallium flux fluorescence; actives lie on both sides | AID 1918, 2009 | 2% of 130,000 active | B-score at 10 µM;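 active = signal ratio slope over the read window, or its plate-corrected B-score, at least 3 SD from the plate mean, either direction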;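 note: B-score of the F/F0 ratio slope over 7 to 12 s after thallium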
Target sequence (P48048 whole entry, looked up): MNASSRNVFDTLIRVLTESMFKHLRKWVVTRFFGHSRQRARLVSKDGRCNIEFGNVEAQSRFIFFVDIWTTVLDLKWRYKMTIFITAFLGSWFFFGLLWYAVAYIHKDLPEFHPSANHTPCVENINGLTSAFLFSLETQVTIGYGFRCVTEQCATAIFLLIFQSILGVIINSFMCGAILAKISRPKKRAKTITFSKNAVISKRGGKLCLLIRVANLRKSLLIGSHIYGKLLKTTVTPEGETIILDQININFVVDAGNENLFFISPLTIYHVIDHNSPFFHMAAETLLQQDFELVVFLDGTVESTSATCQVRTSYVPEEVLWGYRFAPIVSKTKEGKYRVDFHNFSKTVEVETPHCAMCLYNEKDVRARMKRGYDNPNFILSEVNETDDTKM
Insulin prom up: insulin promoter activators in MIN6 cells, imaging, high-content screening, mouse beta cells | MIN6 insulin promoter-GFP reporter; hits give high values | z-score at 5 µM | 0.3% of 190,000 active | AID 1625, 2009;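 active = z-score above 3 at 5 µM with at least 500 cells counted in the well; inconclusive = wells under 500 cells, flagged as cytotoxic or low count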
WT yeast gro inh: growth inhibition of WT strain, primary screen, mitochondrial fusion inhibitor project, WT and mutant strains, chemical genetic; inhibition, % at 10 µM; mitochondrial fusion phenotypic screen; AID 1362, 2008; 2.1% of 190,000 active; in the data active = inhibition above about 58%; tested in S. cerevisiae
Starred values were filed as active, the others as inactive; ? = inconclusive; / = no result shown.

SMILES	KCC2 mod	L major viab	Insulin prom inh	ROMK primary	Insulin prom up	WT yeast gro inh
Cc1cccc(OCCCCCn2ccnc2)c1	0.1	100*	-42	/	/	12
CCc1ccc(NC(=O)NCCN2CCc3ccccc3C2)cc1	-0.67	12	-9	/	/	-7
O=C(NNC(=S)Nc1ccccc1)c1cc(-c2cccnc2)nc2ccccc12	-1	1	57	-0.85	0	25
Cc1ccc(C)c(NC(=O)CCC(=O)NNC(=S)Nc2ccccc2)c1	-0.076	-7	/	-0.79	0.19	-8
COc1ccc(CCn2c(=O)c3cccnc3n(Cc3ccc([N+](=O)[O-])cc3)c2=O)cc1OC	-2	14	/	0.84	/	9
COc1cccc(CC2(CO)CCCN(Cc3[nH]c4ccc(C)cc4c3C)C2)c1 (centres undefined)	0.076	50	/	-0.11	-0.88	81*
CC(C)CC(NC(=O)c1ccc(Cl)cc1)C(=O)O (centres undefined)	0.78	84*	11	1.1	/	0
CCN1CCN(C(=O)c2oc(=O)c3ccccc3c2-c2ccc(C)cc2)CC1	0.54	-5	/	/	/	3
COc1ccc(CN2CNc3nc4ccccc4n3C2)cc1	/	62*	0	-0.69	-0.97	-32
COC(=O)C(CC(C)C)Oc1ccc2c(C)cc(=O)oc2c1 (centres undefined)	/	85*	-18	/	0.91	-2
Cn1c(=O)c2c(SCc3cccnc3)nc(CC(C)(C)C)nc2n(C)c1=O	/	91*	/	/	0.88	48
O=C(Nc1nc2ccccc2s1)C1CC(=O)N(c2ccc(Br)cc2)C1 (centres undefined)	/	-2	67*	-0.22	/	39
CC1CCC(C(C)C)C(OC(=O)COC(=O)c2ccc(N)cc2)C1 (centres undefined)	0.76	18	/	/	-0.46	32
O=C(c1ccc(S(=O)(=O)N2CCOCC2)cc1)N(c1ccc(F)cc1)C1C=CS(=O)(=O)C1 (centres undefined)	0.32	-1	4	/	0.81	20
CC(=O)c1cc(CN2CCN(Cc3ccccc3)C(CCO)C2)cs1 (centres undefined)	/	65*	/	1.1	0.76	-13
CCOC(=O)Cc1csc(NC(=O)c2cc3c(s2)CCCC3)n1	-1.1	91*	13	-0.24	-1.2	22
COc1cccc(CNC(=O)CSc2ccc(-c3ccncc3)nn2)c1	0.85	89*	0	0.043	0.05	9
O=S(=O)(Cc1ccccc1)N1CCN(Cc2ccc3c(c2)OCO3)CC1	-0.31	92*	-68	-0.27	-0.49	6
CCCNC(=O)NC(=O)COC(=O)c1ccc(S(=O)(=O)N(C)c2ccccc2OC)cc1	-1.1	73*	/	1.4	1.4	-12
CCc1nnc(NC(=O)c2ccc(OC)cc2)s1	1.3	8	10	1	-0.51	15
CC(C)(C)n1nnnc1C(c1cccs1)N(Cc1ccc(Cl)cc1)CC1CCCO1 (centres undefined)	-3.1	25	/	-1.3	-1.2	9
Cn1c(NCCCN2CCOCC2)nc2c1c(=O)n(Cc1ccc(Cl)cc1Cl)c(=O)n2C	/	90*	/	0.83	-1.8	-53
CCCCNC(=O)c1onc(CCl)c1C(=O)OC	1.9	101*	/	0.68	0.2	14
COc1ccccc1C(=O)NNC(=S)NC(=O)c1sc2ccccc2c1Cl	20*	54*	/	/	-0.59	-8
Cc1ccc(NC(=O)C2CC(=O)N/C(=N/N=C/c3ccco3)S2)cc1C (centres undefined)	-0.92	-3	/	/	0.08	11
SMILES	KCC2 mod	L major viab	Insulin prom inh	ROMK primary	Insulin prom up	WT yeast gro inh
Cc1ccc2[nH]c(=O)c(CN(CC3CCCO3)C(=S)Nc3ccccc3)cc2c1 (centres undefined)	0.61	54*	-77	-0.05	/	16
Cc1c(C)n(CC(O)CNCCO)c2ccccc12 (centres undefined)	-0.014	-10	/	-1.1	0.9	15
CC(CCc1ccccc1)NC(=O)c1ccc(NC(=O)c2cccc(Br)c2)cc1 (centres undefined)	0.41	30	10	0.29	0.27	7
COc1cc(SC#N)ccc1N=Cc1c(C)[nH]n(-c2ccc(C)c(C)c2)c1=O	0.048	99*	/	0.97	0.27	92
CC(C)CC(C(=O)NC1CCCC1)N(Cc1cccs1)C(=O)c1snc(C(N)=O)c1N (centres undefined)	-0.38	93*	-32	/	0.19	-6
O=[N+]([O-])c1ccc(Oc2ccc(-c3cnc4ccccc4n3)cc2[N+](=O)[O-])cc1	-0.69	-3	-30	-0.58	-0.67	11
Cc1ccc2oc(=O)cc(CN3CCN(C/C=C/c4ccccc4)CC3)c2c1	0.14	/	/	/	-0.39	/
Cc1c(Cl)cccc1NC(=O)CC1NCCNC1=O (centres undefined)	0.48	-3	27	/	0.41	22
Cc1cccc(C)c1NC(=O)N1CCCC1C(=O)Nc1ccc(-n2cnnn2)cc1 (centres undefined)	0.39	4	30	0.37	/	7
COc1ccc(/C=N/Nc2nc(N3CCCC3)nc(N3CCCC3)n2)cc1	0.52	63*	-10	-2	0.02	7
CCOc1ccc(-n2c(SCc3cc(=O)oc4cc(C)c(C(C)C)cc34)nnc2-c2cccnc2)cc1	-1	41	-32	-1.1	-0.9	9
O=C(/C=N/O)NCCN1CCCCC1	/	2	-7	1.1	1.5	59*
CCCN1CNC(=S)N(c2cc(C)ccc2C)C1	0.068	-8	-39	/	0.29	-16
CC(=O)N1CCc2cc(C(=O)CN3CCN(c4ccccc4F)CC3)ccc21	-1.3	-7	/	/	1.9	10
C#CCNc1ccc([N+](=O)[O-])cc1	0.18	12	18	-0.47	0.94	2
COc1ccc(-c2c3c(=O)n(C)c(=O)n(C)c3cn2-c2cc(OC)ccc2OC)cc1	/	16	/	1.2	-1.1	5
CCc1cc(C(=O)OC)c(NC(=O)CC2SC(N)=NC2=O)s1 (centres undefined)	0.61	9	/	0.72	0.23	11
CN1CCC(N(C)C(=S)Nc2ccc(SC(F)F)cc2)CC1	-0.22	76*	15	/	-0.08	0
Cc1[nH]c2c(C)cccc2c1CCNC(=O)c1ccc2c(c1[N+](=O)[O-])C(=O)c1ccccc1C2=O	-1.8	100*	-30	/	-0.32	-17
CCN1CCN(c2ncnc3c2cnn3-c2ccccc2)CC1	0.42	-3	/	/	-0.09	16
Cc1ccc(CN2CCN(c3ccccn3)CC2)s1	0.4	1	72*	0.1	-0.23	0
Cc1ccc(NC(=S)Nc2ccc(C(C)C)cc2)cc1S(=O)(=O)N1CCCCCC1	0.54	7	7	-0.25	0.3	66*
COc1ccc(Nc2ccnc3ccccc23)cc1	-0.51	101*	/	-0.13	-1.4	-1
Cc1ccc(NC(=S)Nc2ccc3nc(-c4ccccn4)c(-c4ccccn4)nc3c2)cc1C	-0.68	72*	-5	-0.25	-0.2	25
